Assay [1] concerns the target T1, Ephrin type-B receptor 1 (Homo sapiens) (UniProt P54762).
T1 sequence (whole entry): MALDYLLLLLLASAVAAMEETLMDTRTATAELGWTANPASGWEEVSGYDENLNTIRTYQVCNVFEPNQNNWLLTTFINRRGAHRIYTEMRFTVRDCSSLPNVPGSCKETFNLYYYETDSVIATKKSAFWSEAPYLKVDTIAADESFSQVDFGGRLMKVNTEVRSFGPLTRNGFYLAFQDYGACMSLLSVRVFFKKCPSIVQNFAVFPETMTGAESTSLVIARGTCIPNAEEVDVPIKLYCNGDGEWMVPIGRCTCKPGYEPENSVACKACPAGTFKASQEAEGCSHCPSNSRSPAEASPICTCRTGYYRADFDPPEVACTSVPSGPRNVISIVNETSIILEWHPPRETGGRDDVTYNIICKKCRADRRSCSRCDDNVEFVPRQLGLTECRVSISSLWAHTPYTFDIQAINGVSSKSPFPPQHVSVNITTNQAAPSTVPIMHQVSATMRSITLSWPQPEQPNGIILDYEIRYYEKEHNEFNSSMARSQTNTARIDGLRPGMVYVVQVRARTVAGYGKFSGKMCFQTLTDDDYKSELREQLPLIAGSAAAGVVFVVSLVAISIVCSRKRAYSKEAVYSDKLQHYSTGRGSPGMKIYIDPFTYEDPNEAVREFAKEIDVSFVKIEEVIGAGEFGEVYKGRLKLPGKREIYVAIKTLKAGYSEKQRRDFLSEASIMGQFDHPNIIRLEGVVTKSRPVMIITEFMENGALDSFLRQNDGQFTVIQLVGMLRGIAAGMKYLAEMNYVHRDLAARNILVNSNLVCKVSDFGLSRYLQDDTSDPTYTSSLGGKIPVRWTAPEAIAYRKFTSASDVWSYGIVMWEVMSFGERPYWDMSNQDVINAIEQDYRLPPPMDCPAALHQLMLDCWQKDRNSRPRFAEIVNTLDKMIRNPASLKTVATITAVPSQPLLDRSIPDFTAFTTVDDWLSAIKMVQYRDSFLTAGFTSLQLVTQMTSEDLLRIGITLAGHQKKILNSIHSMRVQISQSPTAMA
The note with it: at 10 µM.

Assay [2] concerns the target T2, Ephrin type-B receptor 2 (Homo sapiens) (UniProt P29323).
T2 sequence (whole entry): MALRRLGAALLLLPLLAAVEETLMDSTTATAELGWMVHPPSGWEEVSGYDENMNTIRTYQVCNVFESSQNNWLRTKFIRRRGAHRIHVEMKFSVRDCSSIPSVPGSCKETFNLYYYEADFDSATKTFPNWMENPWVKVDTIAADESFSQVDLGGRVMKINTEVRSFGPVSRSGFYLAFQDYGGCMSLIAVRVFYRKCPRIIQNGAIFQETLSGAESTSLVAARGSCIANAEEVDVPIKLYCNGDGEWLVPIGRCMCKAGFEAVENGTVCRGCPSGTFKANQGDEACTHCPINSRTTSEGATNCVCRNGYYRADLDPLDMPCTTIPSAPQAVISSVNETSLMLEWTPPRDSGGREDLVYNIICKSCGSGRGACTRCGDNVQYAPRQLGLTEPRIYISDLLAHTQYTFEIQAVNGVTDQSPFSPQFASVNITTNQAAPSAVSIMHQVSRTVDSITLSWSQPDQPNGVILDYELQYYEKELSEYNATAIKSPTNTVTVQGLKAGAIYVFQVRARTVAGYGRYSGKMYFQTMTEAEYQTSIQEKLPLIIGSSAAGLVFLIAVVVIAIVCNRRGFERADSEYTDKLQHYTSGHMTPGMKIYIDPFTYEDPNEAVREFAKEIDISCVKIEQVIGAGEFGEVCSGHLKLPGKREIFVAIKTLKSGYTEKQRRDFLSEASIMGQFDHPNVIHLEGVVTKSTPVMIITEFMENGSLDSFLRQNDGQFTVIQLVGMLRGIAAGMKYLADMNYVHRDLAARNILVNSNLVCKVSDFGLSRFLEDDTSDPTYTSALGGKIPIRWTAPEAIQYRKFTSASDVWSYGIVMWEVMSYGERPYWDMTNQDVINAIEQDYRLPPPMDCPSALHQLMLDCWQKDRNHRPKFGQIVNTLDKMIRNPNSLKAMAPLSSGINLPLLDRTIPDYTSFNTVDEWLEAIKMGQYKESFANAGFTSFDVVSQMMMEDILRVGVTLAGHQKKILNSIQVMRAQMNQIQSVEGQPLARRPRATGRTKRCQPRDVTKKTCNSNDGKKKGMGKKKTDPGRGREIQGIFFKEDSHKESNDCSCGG
Conditions: at 1 µM; call rule not given here.

In assay [3] the target is T2, Ephrin type-B receptor 2 (Homo sapiens). Conditions: at 10 µM.
The target in assay [4] is T3, Ephrin type-B receptor 3 (Homo sapiens) (UniProt P54753).
T3 sequence (whole entry): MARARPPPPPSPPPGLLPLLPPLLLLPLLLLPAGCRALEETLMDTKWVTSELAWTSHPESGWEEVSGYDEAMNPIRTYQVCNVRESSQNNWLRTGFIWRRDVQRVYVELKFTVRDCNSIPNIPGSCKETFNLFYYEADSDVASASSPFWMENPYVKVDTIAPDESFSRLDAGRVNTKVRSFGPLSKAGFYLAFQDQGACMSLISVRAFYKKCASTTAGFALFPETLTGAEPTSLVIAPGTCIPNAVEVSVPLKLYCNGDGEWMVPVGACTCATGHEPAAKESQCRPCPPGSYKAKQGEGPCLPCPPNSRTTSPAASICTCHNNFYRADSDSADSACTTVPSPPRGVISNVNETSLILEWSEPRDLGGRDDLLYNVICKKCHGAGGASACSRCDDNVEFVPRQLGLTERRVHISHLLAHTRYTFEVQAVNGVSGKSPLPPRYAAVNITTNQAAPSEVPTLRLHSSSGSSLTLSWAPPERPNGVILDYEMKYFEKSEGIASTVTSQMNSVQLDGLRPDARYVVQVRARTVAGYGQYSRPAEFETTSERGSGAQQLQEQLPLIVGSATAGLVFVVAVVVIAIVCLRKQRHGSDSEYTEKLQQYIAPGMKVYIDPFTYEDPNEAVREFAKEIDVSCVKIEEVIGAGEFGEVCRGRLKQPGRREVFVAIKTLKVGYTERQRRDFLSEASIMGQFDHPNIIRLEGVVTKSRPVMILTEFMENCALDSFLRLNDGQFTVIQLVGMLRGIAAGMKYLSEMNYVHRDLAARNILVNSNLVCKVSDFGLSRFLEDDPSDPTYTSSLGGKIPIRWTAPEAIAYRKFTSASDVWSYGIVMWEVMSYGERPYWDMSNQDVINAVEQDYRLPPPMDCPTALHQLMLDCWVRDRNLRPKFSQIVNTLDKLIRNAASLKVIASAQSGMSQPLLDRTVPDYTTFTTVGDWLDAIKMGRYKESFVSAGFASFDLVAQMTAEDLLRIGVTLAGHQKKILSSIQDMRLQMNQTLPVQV
The note with it: at 1 µM.

In assay [5] the target is T3, Ephrin type-B receptor 3 (Homo sapiens). The note with it: at 10 µM.
In assay [6] the target is T4, Ephrin type-B receptor 4 (Homo sapiens) (UniProt P54760).
T4 sequence (whole entry): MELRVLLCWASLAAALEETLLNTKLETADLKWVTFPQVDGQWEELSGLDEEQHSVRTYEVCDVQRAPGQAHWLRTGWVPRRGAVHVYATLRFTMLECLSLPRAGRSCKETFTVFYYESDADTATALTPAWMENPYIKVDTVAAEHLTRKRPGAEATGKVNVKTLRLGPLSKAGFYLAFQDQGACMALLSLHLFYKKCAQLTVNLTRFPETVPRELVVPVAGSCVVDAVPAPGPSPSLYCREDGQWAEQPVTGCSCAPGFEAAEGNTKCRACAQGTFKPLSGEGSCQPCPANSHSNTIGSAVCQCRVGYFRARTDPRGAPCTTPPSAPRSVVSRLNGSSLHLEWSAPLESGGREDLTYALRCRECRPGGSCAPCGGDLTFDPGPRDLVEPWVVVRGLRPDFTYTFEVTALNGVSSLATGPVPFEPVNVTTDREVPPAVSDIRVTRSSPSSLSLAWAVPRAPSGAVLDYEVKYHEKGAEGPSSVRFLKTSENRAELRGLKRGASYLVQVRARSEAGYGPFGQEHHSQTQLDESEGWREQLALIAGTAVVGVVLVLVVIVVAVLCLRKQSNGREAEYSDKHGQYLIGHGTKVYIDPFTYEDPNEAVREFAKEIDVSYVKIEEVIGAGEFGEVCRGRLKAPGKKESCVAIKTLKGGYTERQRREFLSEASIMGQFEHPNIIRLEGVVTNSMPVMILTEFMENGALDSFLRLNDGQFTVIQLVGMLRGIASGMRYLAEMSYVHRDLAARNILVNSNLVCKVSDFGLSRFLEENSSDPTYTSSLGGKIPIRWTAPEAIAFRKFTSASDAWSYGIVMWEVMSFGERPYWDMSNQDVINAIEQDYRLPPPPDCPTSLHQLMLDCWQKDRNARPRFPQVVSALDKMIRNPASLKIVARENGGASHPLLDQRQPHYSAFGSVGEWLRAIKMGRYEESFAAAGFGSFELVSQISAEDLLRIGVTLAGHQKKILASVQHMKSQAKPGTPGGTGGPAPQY
The note with it: at 1 µM.

The target in assay [7] is T4, Ephrin type-B receptor 4 (Homo sapiens). The note with it: at 10 µM.
For assay [8], the target named is Receptor tyrosine-protein kinase erbB-4 (Homo sapiens) (UniProt Q15303). The note with it: at 1 µM.
Chain of Receptor tyrosine-protein kinase erbB-4 (Homo sapiens) (Q15303 whole entry): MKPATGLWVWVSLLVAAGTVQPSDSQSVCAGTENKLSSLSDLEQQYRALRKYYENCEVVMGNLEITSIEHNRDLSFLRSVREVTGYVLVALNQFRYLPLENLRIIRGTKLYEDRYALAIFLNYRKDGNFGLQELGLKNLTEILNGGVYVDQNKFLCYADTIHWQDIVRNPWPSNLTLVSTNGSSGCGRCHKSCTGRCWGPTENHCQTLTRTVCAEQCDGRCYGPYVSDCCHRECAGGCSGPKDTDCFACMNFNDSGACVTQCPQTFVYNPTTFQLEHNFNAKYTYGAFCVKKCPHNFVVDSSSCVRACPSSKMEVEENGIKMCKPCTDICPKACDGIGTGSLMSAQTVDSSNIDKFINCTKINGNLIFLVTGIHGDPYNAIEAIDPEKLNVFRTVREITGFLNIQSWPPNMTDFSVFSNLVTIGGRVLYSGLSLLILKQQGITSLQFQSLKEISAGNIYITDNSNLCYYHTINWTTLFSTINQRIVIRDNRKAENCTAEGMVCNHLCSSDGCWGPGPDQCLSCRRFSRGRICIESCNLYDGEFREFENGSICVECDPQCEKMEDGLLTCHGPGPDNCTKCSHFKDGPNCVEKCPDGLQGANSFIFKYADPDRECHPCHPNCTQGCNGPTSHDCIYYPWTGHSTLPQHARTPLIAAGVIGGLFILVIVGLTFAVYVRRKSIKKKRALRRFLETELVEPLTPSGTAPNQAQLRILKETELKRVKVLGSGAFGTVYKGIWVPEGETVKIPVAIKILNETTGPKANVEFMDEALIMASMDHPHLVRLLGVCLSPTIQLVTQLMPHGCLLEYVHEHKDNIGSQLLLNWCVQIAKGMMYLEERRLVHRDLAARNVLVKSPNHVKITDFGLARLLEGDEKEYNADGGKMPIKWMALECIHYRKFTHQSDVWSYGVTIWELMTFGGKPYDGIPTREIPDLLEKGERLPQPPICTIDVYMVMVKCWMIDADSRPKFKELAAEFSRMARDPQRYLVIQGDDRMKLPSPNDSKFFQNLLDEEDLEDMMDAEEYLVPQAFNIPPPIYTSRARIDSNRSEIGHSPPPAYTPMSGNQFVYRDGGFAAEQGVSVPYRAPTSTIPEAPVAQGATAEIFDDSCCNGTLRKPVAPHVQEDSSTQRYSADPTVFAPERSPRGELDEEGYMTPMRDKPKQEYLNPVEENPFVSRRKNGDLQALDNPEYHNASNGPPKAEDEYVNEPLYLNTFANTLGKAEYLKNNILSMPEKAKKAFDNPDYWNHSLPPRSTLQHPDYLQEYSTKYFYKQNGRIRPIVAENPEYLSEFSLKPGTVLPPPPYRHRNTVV
Assay [9] shares this target. Conditions: at 10 µM.
Assay [10] has as its target Focal adhesion kinase 1 (Homo sapiens) (UniProt Q05397). Conditions: at 1 µM.

Each structure is given as a SMILES string.

Chain of Focal adhesion kinase 1 (Homo sapiens) (Q05397 2-1052 limits assumed): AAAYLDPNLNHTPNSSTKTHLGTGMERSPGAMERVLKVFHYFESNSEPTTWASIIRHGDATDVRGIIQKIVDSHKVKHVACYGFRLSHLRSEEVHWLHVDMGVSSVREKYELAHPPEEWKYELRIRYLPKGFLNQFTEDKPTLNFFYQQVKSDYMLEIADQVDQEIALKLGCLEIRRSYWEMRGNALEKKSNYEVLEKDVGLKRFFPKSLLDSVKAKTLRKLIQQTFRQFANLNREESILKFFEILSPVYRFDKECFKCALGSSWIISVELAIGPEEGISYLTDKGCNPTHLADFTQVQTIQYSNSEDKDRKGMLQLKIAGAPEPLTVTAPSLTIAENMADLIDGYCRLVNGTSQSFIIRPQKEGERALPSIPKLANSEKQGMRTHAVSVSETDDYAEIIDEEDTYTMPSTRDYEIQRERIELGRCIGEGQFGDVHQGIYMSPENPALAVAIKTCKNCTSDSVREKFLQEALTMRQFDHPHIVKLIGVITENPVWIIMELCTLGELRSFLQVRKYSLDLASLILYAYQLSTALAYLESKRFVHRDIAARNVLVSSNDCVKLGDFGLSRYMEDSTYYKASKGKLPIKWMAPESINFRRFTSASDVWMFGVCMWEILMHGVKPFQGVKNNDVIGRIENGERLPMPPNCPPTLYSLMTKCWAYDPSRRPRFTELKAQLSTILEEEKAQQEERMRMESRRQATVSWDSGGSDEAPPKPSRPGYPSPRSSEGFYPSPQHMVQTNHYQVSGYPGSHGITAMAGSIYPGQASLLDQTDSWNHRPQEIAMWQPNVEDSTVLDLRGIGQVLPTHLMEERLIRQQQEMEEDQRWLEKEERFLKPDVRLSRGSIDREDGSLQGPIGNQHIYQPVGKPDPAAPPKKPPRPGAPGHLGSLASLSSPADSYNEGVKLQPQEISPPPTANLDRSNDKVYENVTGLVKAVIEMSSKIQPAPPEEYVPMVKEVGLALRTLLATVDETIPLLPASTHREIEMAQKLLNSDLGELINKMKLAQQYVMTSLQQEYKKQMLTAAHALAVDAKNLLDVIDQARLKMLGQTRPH

With `Cn1cc(/C=C2\C(=O)Nc3ccc(S(N)(=O)=O)cc32)c2ccccc21`, the residual activity in assay [1] is 21%; in [2], 73%; in assay [3], 49%; in assay [4], 100% (inactive); in assay [5], 117%; in assay [6], 57%. Further, the residual activity was 11% in assay [7], 94% in [8], 85% in assay [9] and 103% in assay [10].

As a reminder, the residual activity is the signal under treatment as a percentage of the control signal.

The record behind these values is ChEMBL document CHEMBL2218924, “A broad activity screen in support of a chemogenomic map for kinase signalling research and drug discovery” (Biochem J, 2013).
